Hits are enriched below; roughly 3% of the tested compounds scored in any of these assays.
HEK293 viab: counter-screen for SNCA expression inhibitors: cell viability; HEK-293-SNCA-luc viability, GF-AFC fluorescence, 24 h; Potency, µM (titrated, usually from 57.1 µM), inactives show at the top dose activity change, negative = cytotoxicity, usual class: cytotoxic; 150,000 compounds, 0.12% hits; AID 1671193;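 note: potency is the fitted concentration of half-maximal effect; 0% = DMSO-treated cells and -100% = medium-only wells without cells; nearly all actives have a fitted effect of over 30% in size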
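HEK-293-SNCA-luc cells (1500/well) plated 24 h, then exposed 24 h to a dilution series; GF-AFC added 30 min at 37C, fluorescence 405/540 nm; normalised to medium-only and DMSO wells, Hill fit.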
SNCA expr inh: inhibitors of alpha-synuclein (SNCA) gene expression; 140,000 compounds, 0.17% hits; AID 1671194; Potency, µM (series often up to 57.2 µM), inactives show top-dose activity change, negative = inhibition, actives largely listed as inhibitors; HEK-293 SNCA-luciferase knock-in, luminescence, 24 h;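 note: potency is the fitted concentration of half-maximal effect; plate controls were DMSO cells for no effect and cell-free wells for full effect; nearly all actives have a fitted effect of over 45% in size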
KDM5B inh: blocks human KDM5B histone demethylase activity; Q9UGL1; KDM5B demethylase, FDH-coupled NADH fluorescence (FDH is formaldehyde dehydrogenase); Potency, µM (top dose mostly 57.7 µM), usual class: inhibitors; 220,000 compounds, 2.6% hits; AID 1347165; note: potency is the fitted concentration of half-maximal effect; 0% is about no effect; nearly all actives have a fitted effect of over 70% in size
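Here, H3K4me3 peptide (12.5 µM in substrate mix) is demethylated by KDM5BΔAP, 200 nM final, after 10 min compound exposure. Formaldehyde product is coupled through FDH (0.25 U/mL in mix) to NADH fluorescence; 30-min ΔRFU feeds dose-response curves.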
IP6K1 inh: blocks human inositol hexakisphosphate kinase 1; activity change, % (series mostly up to about 58 µM); Q92551; IP6K1 kinase, ADP-Glo luminescence, 2 h; stronger effect = lower value; 140,000 compounds, 0.81% hits; AID 1645851; in the data active = activity change below about -25%; note: % is set by controls: 0 for no effect and ±100 for the full control effect
Target sequence (Q92551 whole entry, looked up): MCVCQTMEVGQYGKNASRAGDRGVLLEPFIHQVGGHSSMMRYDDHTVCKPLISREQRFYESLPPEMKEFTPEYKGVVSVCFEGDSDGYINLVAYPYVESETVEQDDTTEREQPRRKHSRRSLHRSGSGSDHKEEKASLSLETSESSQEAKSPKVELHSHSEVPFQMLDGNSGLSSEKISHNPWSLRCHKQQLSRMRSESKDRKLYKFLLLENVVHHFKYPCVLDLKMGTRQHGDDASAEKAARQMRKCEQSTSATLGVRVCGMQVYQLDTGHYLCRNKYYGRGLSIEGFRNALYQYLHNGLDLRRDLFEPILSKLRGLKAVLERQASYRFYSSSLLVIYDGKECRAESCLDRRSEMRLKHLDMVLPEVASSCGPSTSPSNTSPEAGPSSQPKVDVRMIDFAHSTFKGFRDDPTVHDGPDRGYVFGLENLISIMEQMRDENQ
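ADP-Glo luminescence measures ADP made by human IP6K1 during a 2 h RT reaction with ATP/IP6 (mix at 1.3 mM/130 uM); top library doses 57.5 and 19.1 uM final.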
* marks the source's active call; other numbers are inactive results; i = inactive; u = inconclusive; x = no result shown; ! = not active in a repeat; [ ] = dose if it differs, or a comment. Unless noted, calls come from the whole dose curve; as a rule, active = well fitted curve in the direction sought with a large enough effect; inconclusive = small, poorly fitted or top-dose-only effect, or another doubt; inactive = no such curve, though single readings can be large; an effect the other way counts as inactive or inconclusive.

SMILES	HEK293 viab	SNCA expr inh	KDM5B inh	IP6K1 inh
COc1ccc(F)cc1-c1ccc(CN2CCC(NC(C)=O)C2)cc1 (stereo unspecified)	x	x	x	5
Cc1cn2nc(C(=O)NCc3ccccc3Cl)cc2c(N2CCCC2)n1	-2%	13%	i	2
Cc1ccc(Nc2ccnc(N3CCC(NC(=O)c4ccc(F)cc4)CC3)n2)cc1	-27%	-21%	x	6
O=C(CCC1CCN(c2cc(NC3CC3)ncn2)CC1)NCc1ccc(F)cc1F	-6%	3.5µM*	i	19
COC(=O)N(C)Cc1cccc(N2CCN([S+](=O)([O-])c3c(Cl)cccc3Cl)CC2)c1F	x	x	x	3
CNC(=O)c1ccc2ccnn2c1	-8%[87.6 µM]	17%[87.6 µM]	35µM*	-1
O=C(NCc1cccc(C(F)(F)F)c1)c1ccc2nccn2c1	9%[87.6 µM]	-14%[87.6 µM]	35µM*	-12
O=C(Cc1cccc(F)c1)NCC1COc2ncncc2C(=O)N1Cc1ccccc1 (stereo unspecified)	1%[87.6 µM]	3%[87.6 µM]	28µM*	0
COc1ccc(NC(=O)N2CCc3c(c4ccccc4n3C)C2)cc1	-9%	87%	25µM*	-20
O=c1ncn(Cc2ccccc2)c2ccc(NCCOc3ccccc3)nc12	2%[87.6 µM]	-11%[87.6 µM]	35µM*	-3
CCn1c(=O)c2ccnn2c2ccc(C(=O)Nc3ccc(C)c(F)c3)cc21	-16%	-17%	8.9µM*	5
Cc1ccc(-c2cc3c(=O)n(CCNC(=O)c4nn(C)c5ccccc45)ccn3n2)c(C)c1	-14%	8%	28µM*	0
COc1cc(F)ccc1-c1cc(-c2c(C)noc2C)cc2c1C(=O)N(C)C2	-6%[87.6 µM]	40%[87.6 µM]	32µM*	5
O=C(c1ccc(Cl)cc1)N1CCC([C@@H]2CNC[C@H]2CO)CC1	-5%[12.5 µM]	19%	i	16
COc1ncccc1-c1ccc2ncn(Cc3ccccn3)c(=O)c2n1	3%[87.6 µM]	5%[87.6 µM]	35µM*	19
COC(=O)CNC(=O)c1nc(-c2ccc(F)cc2)c2ccccn12	14%[87.6 µM]	19%[87.6 µM]	40µM*	8
CN1CCC2(C1)CN(CC1CC1)c1ccc(C(=O)NC3COC3)cc12 (stereo unspecified)	2%[87.6 µM]	15%[87.6 µM]	35µM*	-1
COc1cccc(NC(=O)C2(C)CCc3cnc(N4CCOCC4)nc32)c1 (stereo unspecified)	-10%[87.6 µM]	-11%[87.6 µM]	28µM*	12
CCS(=O)(=O)c1ccc2oc([C@H]3CCN(Cc4c[nH]c5ccccc45)C3)nc2c1	-14%[87.6 µM]	11%[87.6 µM]	32µM*	-6
Cn1ccnc1CNc1nccc(-c2cnn(-c3ccccc3F)c2)n1	2%	40%	u	18
COc1ccc(-c2ccnc(N[C@H]3CO[C@H]4[C@@H]3OC[C@@H]4NC(=O)c3ccc(C)cc3)n2)cc1	4%	-17%	u	-14
Cc1ccc(NC(=O)CCc2ccnc(N3CCCC3)c2)c(C)c1	-1%	14%	32µM*	-12
COc1ccc(Nc2ccnc(N3CCC(C(=O)NCC(F)(F)F)CC3)n2)cc1	-5%[12.5 µM]	-3%	x	-1
CC(=O)NC1(C)CCN(Cc2ccc(-c3ccc(Oc4ccccc4)cc3)cc2)C1 (stereo unspecified)	-20%[87.6 µM]	27%[87.6 µM]	u	6
O=C(Cn1c(=O)n(-c2ccc(Cl)cc2)c(=O)c2c3c(sc21)CCC3)c1ccc(F)cc1	4%	20µM*	u	2
SMILES	HEK293 viab	SNCA expr inh	KDM5B inh	IP6K1 inh
O=c1cc(N2CCOCC2)oc2c(-c3ccccc3O)nccc12	-9%[87.6 µM]	-15%[87.6 µM]	i	-22
CN1c2cc(C(=O)Nc3ccc4c(c3)CCC4)ccc2C(=O)N2CCCCC21 (stereo unspecified)	-9%[12.5 µM]	64%	u	7
CN1[C@@H](CCC(=O)NCc2ccco2)CNC(=O)[C@H]2NCC[C@H]21	0%[87.6 µM]	17%[87.6 µM]	i	-4
Cc1noc2c(-c3ccncc3)cc(-c3cccs3)nc12	7%[87.6 µM]	-15%[87.6 µM]	5.6µM*	2
O=C(Nc1ccc(Cl)nc1)c1cccn2nccc12	-5%[87.6 µM]	42%[87.6 µM]	35µM*	4
COc1ccc(CNC(=O)N2CCc3nc(-c4ccccc4)[nH]c3C2)cc1	5%	-8%	x	4
CCCc1noc(-c2ccn3c(CNC(=O)CCC4CCCC4)nnc3c2)n1	0%	-2%	3.5µM*	16
O=C(c1nccc2ccccc12)N1CCC(c2noc(C3CC3)n2)C1 (stereo unspecified)	-3%	-19%	i	2
Cc1ccc(OCc2nc(C3CCN(C(=O)Cc4cccc(F)c4)C3)no2)cc1 (stereo unspecified)	5%	-3%	x	-6
Cc1ccc(C)c(C(=O)NCCn2ccn3nc(-c4cc(C)ccc4C)cc3c2=O)c1	-16%	u	32µM*	0
CSc1ccc(-c2nc(CN3CCOC(CCO)C3)c(C)o2)cc1 (stereo unspecified)	-21%	10%	16µM*	9
O=C(CCC[C@H]1NC[C@@H]2CC1CN(Cc1ccccc1)C2)N1CCCCC1	3%	-18%	i	4
O=C(NCCc1ccc(Cl)cc1)C1CCCN1C(=O)c1cccc(-c2ccccn2)c1 (stereo unspecified)	-26%	5%	x	-5
COc1ccc(F)cc1-c1cccc(C(=O)NCC(=O)NCc2ccc3c(c2)OCO3)c1	x	x	x	-6
CN(C)C(=O)NC1CCN(Cc2cccc(-c3ccc(F)c(F)c3)c2)CC1	x	x	x	23
COc1nccnc1NC1CCN(C(=O)c2c[nH]c3ccccc23)CC1	-4%	0%	u	-3
CC(C)c1ccc(N2C(=O)[C@@H]3C[C@@H](NC(=O)C4CCN(c5nccc(C(F)(F)F)n5)CC4)CCN3C2=O)cc1	-12%	-1%	28µM*	8
O=C(NC1CCc2nn(CC3CC3)c(=O)n2CC1)c1cc2ccccc2[nH]1 (stereo unspecified)	1%	9%	u	-5
COc1ccc(-c2cc(-c3cccc(NC(C)=O)c3)cn3cncc23)cc1	-9%[87.6 µM]	-9%[87.6 µM]	8.9µM*	-9
O=[S+]([O-])(NC1CCCN(c2ccc3nnc(C4CC4)n3n2)C1)c1cccc(C(F)(F)F)c1 (stereo unspecified)	x	x	x	11
CN(CC(=O)N1CCCn2nc(-c3cccc(C(F)(F)F)c3)cc2C1)S(=O)(=O)c1ccc2c(c1)oc(=O)n2C	-19%	u	x	5
O=C1NCCN2CC3(CCN(C(=O)Nc4ccc5c(c4)OCCO5)CC3)CC12 (stereo unspecified)	-1%	107%	25µM*	-6
O=c1cc(N2CCOCC2)oc2c(-c3cccc(F)c3)nccc12	0%[87.6 µM]	8%[87.6 µM]	40µM*	-12
CC1=C(C(=O)Nc2ccccc2C)C(c2cccs2)n2nc(SCc3cc(C)ccc3C)nc2N1 (stereo unspecified)	7%	-6%	i	0
CNC(=O)CCn1ncc2cc(OCc3ccccc3-c3ccc(F)c(Cl)c3)ccc21	u	u	u	-2
COc1ccc(-c2ccnc(N[C@H]3CO[C@H]4[C@@H]3OC[C@@H]4NC(=O)Nc3cccc(C#N)c3)n2)cc1	-6%	u	25µM*	-3
C=CCNC(=O)c1ccccc1NC(=O)C1CCC1	x	x	i	x
